Records with an inconclusive call do not appear. A number with no mark means an inactive call. Activity calls are given as the source filed them. Calls come from the whole dose curve; as a rule, active = well fitted cell-killing curve with a large enough effect in the repeat runs; inconclusive = weak or mixed curves, or effect the other way; inactive = flat fitted curve, though single readings scatter.
Assay: qHTS assay to identify small molecule antagonists of the retinoid acid receptor (RAR) signaling pathway - cell viability counter screen (AID 1159551); note: nearly all actives have a fitted effect of over 35% in size
Details: C3RL4 cells viability, ATP luminescence (CellTiter-Glo), 6 h; series mostly up to 92.4 µM
Source text: U.S. Tox21 Program National Center for Advancing Translational Sciences [NCATS] NIH Chemical Genomics Center [NCGC] U.S. Environmental Protection Agency [EPA] National Institutes of Environmental Health Sciences [NIEHS] National Toxicology Program [NTP] U.S. Food and Drug Administration [FDA] Tox21 Assay Overview: All-trans Retinoic acid (atRA) is the potent natural metabolite of retinol and plays an important role in normal embryonic development and maintenance of cellular phenotype in adult animals. atRA is the activating ligand for the retinoic acid receptors (RARs) which form heterodimers with retinoid X receptors (RXRs) on the retinoic acid response element (RARE). Through activation of the RAR/RXRs nuclear receptors, atRA regulates the transcription of a large number of protein-coding genes and regulatory RNAs. Intracellular levels of atRA are controlled by the retinol signaling pathway (RSP) that regulates the biosynthesis and catabolism of atRA to maintain physiological levels. Chemicals that interfere with the RSP can cause abnormal intracellular levels of atRA and therefore are potential developmental toxicants. To assess compounds for the potential adverse effect on embryonic development through interfering with retinol signaling, a cell-based RARE luciferase reporter gene assay was used. C3RL4 cell line (OARSA/CFSAN/FDA, Laurel, MD) was used to screen Tox21 10K compound library for identifying inhibitors of the RSP. Also cytotoxicity was assessed by determining the viability of cells based on the quantitation of ATP.
Tox21 Assay Protocol Summary: C3RL4 cells were seeded at 1,000/well in 4 uL of assay medium into white solid 1,536-well tissue culture plates (Greiner Bio-One North America Inc. Monroe, NC) using a Multidrop Combi (Thermo Scientific, Waltham, MA) dispenser. After incubation at 37 C and 5% CO2 for an overnight, 23 nL of compounds dissolved in DMSO, positive control or DMSO only were transferred by a Pintool station (Kalypsys, San Diego, CA). One ul of 1 uM (final concentration) of Retinol was added right after the compound addition by using a Flying Reagent Dispenser (FRD) (Aurora Discovery, San Diego, CA). After 6 hr incubation at 37 C and 5% CO2, 5 uL of CellTiter-Glo reagent (Promega Corporation, Madison, WI) was added to each assay plate using an FRD. Luminescence was quantified on a ViewLux plate reader (PerkinElmer, Waltham, MA) after 30 min incubation at room temperature.
With `Cc1c(-c2cccnc2)c2ccccc2n1CCCCC(=O)O` the outcome was “inactive”.
For `CO[C@@H]1COCC[C@@H]1N[C@@H]1CC[C@@](C(=O)N2CCc3ncc(C(F)(F)F)cc3C2)(C(C)C)C1`, the outcome was “inactive”.
With `CC/C=C\CCO` the outcome was “inactive”.
In the case of `OCCOc1cccc(OCCO)c1`, the outcome is reported as “inactive”.
In the case of `C[C@]12CCC(=O)C=C1[C@@H]1C[C@@H]1[C@H]1[C@@H]3[C@@H]4C[C@@H]4[C@@]4(CCC(=O)O4)[C@@]3(C)CC[C@@H]12`, the outcome is reported as “inactive”.
In the case of `O=C(O)c1cccc(C(=O)O)c1C(=O)O`, the outcome is reported as “inactive”.
For `CC(C)(C)c1ccc(CCC=O)cc1`, the outcome was “inactive”.
With `CCCC1CCOC(C)S1` (stereo not given) the outcome was “inactive”.
In the case of `Cc1nc(C)c(C)nc1C`, the outcome is reported as “inactive”.
In the case of `C[C@H](CN1CCCC1)C(=O)c1ccc(C(F)(F)F)cc1`, the outcome is reported as “inactive”.
For `O=Cc1ccc([N+](=O)[O-])cc1`, the outcome was “inactive”.
In the case of `CCOC(=O)CC(O)(CC(=O)OCC)C(=O)OCC`, the outcome is reported as “inactive”.
With `CCCCCC1CCC(=O)O1` (stereo not given) the outcome was “inactive”.
With `Cc1cc(SC2=C(O)C[C@@](CCc3ccc(N)cc3)(C(C)C)OC2=O)c(C(C)(C)C)cc1CO` the outcome was “inactive”.
For `CC(C)(C)c1cc(C=O)cc(C(C)(C)C)c1O`, the outcome was “inactive”.
With `C=CC(=O)OCCCCCCCCCC` the outcome was “inactive”.
For `OCC(O)c1ccccc1` (stereo not given), the outcome was “inactive”.
In the case of `Cc1cccc(C)c1NC(=O)CN1CCCC1`, the outcome is reported as “inactive”.
With `CCOc1ccc(NC(C)=O)cc1N` the outcome was “inactive”.
In the case of `CCCCOc1ccc(N)cc1`, the outcome is reported as “inactive”.
For `CCCCCCCCCCCC(=O)OCC`, the outcome was “inactive”.
For `c1ccc(CN(Cc2ccccc2)Cc2ccccc2)cc1`, the outcome was “inactive”.
For `CCc1c(C)[nH]c2c1C(=O)C(CN1CCOCC1)CC2` (stereo not given), the outcome was “inactive”.
With `COc1ccc(C(=O)c2ccc(C)cc2)c(O)c1` the outcome was “inactive”.
With `CC1=C(C)C(=O)C(C(CCCCCC(=O)O)c2ccccc2)=C(C)C1=O` (stereo not given) the outcome was “inactive”.
For `Cc1ccccc1CCO`, the outcome was “inactive”.
In the case of `S=c1[nH][nH]c(=S)s1`, the outcome is reported as “inactive”.
For `C[C@H](N)C(=O)N[C@@H](C)C(=O)NC1[C@H]2CN(c3nc4c(cc3F)c(=O)c(C(=O)O)cn4-c3ccc(F)cc3F)C[C@@H]12` (stereo not given in full), the outcome was “inactive”.
In the case of `O=C(O)CCc1nc2ccccc2[nH]1`, the outcome is reported as “inactive”.
For `COc1ccc(/C=C/c2cc(OC)cc(=O)o2)cc1`, the outcome was “inactive”.
For `O=Cc1ccc(Cl)c([N+](=O)[O-])c1`, the outcome was “inactive”.
With `CCOc1ccc2c(c1)C(C)CC(C)(C)N2` (stereo not given) the outcome was “inactive”.
For `CCOC(C)OCC`, the outcome was “inactive”.
In the case of `Nc1ccc(C(=O)Oc2ccccc2)c(O)c1`, the outcome is reported as “inactive”.
In the case of `CCC(CC)C(=O)O`, the outcome is reported as “inactive”.
`c1ccc(-c2ccc(-c3ccccc3)cc2)cc1` gave an activity change, negative = cytotoxicity of 4.6% [at 19 µM].
In the case of `O=C(Nc1ccc2c(c1)Cc1ccccc1-2)C(F)(F)F`, the outcome is reported as “inactive”.
In the case of `Nc1ccc(F)cc1F`, the outcome is reported as “inactive”.
With `CCCc1nc(C)c2c(=O)[nH]c(-c3cc(S(=O)(=O)N4CCN(CC)CC4)ccc3OCC)nn12` the outcome was “inactive”.
In the case of `Cc1c(Nc2ncccc2C(=O)O)cccc1C(F)(F)F`, the outcome is reported as “inactive”.
% is set by controls: 0 for no effect and ±100 for the full control effect.
